# Screens (PubChem BioAssay)
# The entries come from a sample that favours hits as a whole.
# IL-1B inflam inh – inflammasome signaling inhibition, IL-1 beta readout; THP-1 LPS/ATP IL-1B secretion, AlphaLISA, 16 h; active compounds read low; activity change, % at 57.5 µM; 4.7% of 360,000 active; in the data active = activity change below about -50%; inconclusive = mostly about -30% to -49%
#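 THP-1 cells pretreated 1 hr with compounds (up to 57.5 uM final), then stimulated with LPS (250 ng/mL final) plus ATP (1.25 mM final); secreted IL-1B measured by AlphaLISA after 16 hr, decreased signal indicating inhibition.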
# ALOX12 inh – inhibitors of human 12S-lipoxygenase ALOX12. Potency, µM (top dose mostly 108 µM), for inactives: at the top dose activity change, negative = inhibition, usual class: inhibitors. P18054. purified 12hLO, xylenol orange hydroperoxide absorbance. 1.1% of 580,000 active. AID 1671190; note: potency is the fitted concentration of half-maximal effect
# Target sequence (P18054 whole entry, looked up): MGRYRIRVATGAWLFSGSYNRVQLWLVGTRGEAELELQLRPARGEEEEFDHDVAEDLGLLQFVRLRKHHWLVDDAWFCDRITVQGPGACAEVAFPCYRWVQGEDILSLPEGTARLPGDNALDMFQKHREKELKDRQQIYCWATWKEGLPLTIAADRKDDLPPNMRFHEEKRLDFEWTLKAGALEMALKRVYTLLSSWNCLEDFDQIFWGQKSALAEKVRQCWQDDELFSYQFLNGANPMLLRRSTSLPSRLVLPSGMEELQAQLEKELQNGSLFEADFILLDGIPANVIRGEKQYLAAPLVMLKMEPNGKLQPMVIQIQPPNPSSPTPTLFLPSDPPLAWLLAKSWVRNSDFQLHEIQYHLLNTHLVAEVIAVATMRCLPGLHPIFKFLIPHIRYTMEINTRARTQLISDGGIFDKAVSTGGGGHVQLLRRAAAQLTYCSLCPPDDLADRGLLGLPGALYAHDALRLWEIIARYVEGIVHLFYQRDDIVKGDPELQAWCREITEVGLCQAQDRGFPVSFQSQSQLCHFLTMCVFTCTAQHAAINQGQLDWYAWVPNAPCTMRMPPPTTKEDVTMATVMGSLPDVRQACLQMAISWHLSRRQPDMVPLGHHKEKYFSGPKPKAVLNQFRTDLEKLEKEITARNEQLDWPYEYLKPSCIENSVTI
#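 Purified human 12hLO at 150 nM in 25 mM Hepes, 0.01% Triton X-100, pH 7.0, preincubated 15 min at room temperature with compound. Reaction started with 40 uM arachidonic acid, 30 min at room temperature. Hydroperoxide measured by Fe-xylenol orange, 573/405 nm absorbance ratio.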
# HT1080NT lethal – kills 2HG-producing HT-1080-NT fibrosarcoma cells; HT-1080-NT fibrosarcoma viability, CellTiter-Glo ATP luminescence, 48 h; Potency, µM (highest dose often 46.1 µM), for the others: top-dose activity, negative = less viability, actives largely listed as cytotoxic; 1.6% of 360,000 active;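 note: NT is the 2HG producing partner of a matched IDH1 knockdown line; potency is the fitted concentration of half-maximal effect; 0% = DMSO-treated cells and -100% = media-only wells without cells; nearly all actives have a fitted effect of over 55% in size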
#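 Toxicity toward the 2HG-producing NT line was scored as %Activity, normalised to DMSO and no-cell wells, from CellTiter-Glo luminescence after 48 hours' treatment.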
# DT40 TDP1 CPT – growth inhibition of DT40 Tdp1-/-;hTDP1 cells with camptothecin (screen for TDP1 inhibitors) | chicken DT40 Tdp1-/-;hTDP1 cells + 20 nM CPT, ATP luminescence, 48 h | Potency, µM (doses to about 46.2 µM), without a hit: at the highest dose activity change, negative = growth inhibition, actives largely listed as inhibitors | AID 686979 | 12% of 420,000 active; note: potency is the fitted concentration of half-maximal effect; nearly all actives have a fitted effect of over 55% in size
#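 Cell growth measured by CellTiter-Glo luminescence after a minimum 48 h, 37 C compound exposure with 20 nM CPT in Tdp1-knockout DT40 cells stably expressing hTDP1, seeded 400/well; qHTS titration format.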
# HT1080 IDH1KD tx – toxicity to HT-1080 IDH1 knockdown cells (counter line) | HT-1080 IDH1 knockdown viability, ATP luminescence, 48 h | Potency, µM (series often up to 46.1 µM), for inactives: at the top dose activity, negative = toxicity, hits mostly cytotoxic | 2% of 360,000 active;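 note: potency is the fitted concentration of half-maximal effect; 0% = DMSO wells and -100% = cell-free medium wells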
#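 Luminescent ATP read-out (CellTiter-Glo, 10 min at room temperature) after 48 h compound exposure at 37 °C gave viability of IDH1-knockdown HT-1080 cells. Activity was normalised to DMSO and cell-free wells, then fitted as concentration-response curves.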
# TDP1 cell noCPT – qHTS for Inhibitors of human tyrosyl-DNA phosphodiesterase 1 (TDP1): qHTS in cells in absence of CPT. Potency, µM (highest dose often 46.2 µM), for inactives: at the top dose activity change, negative = growth inhibition, hits mostly inhibitors. 15% of 420,000 active. DT40 Tdp1-/- hTDP1 cells, no CPT, ATP luminescence, 48 h. AID 686978, 2013; note: potency is the fitted concentration of half-maximal effect; nearly all actives have a fitted effect of over 55% in size
#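 Chicken DT40 Tdp1-/- cells complemented with human TDP1, screened without camptothecin (DMSO vehicle only), 400 cells/well. Compounds pin-transferred, cells incubated at 37 °C for at least 48 hr. Growth read as ATP-dependent luminescence (CellTiter-Glo, 30 min at RT).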
# The depositor's hits bear a star; ? = inconclusive; / = not tested or not shown; ! = a repeat was not active; [ ] = another dose, or the depositor's remark. Unless noted, calls come from the whole dose curve; as a rule, active = well fitted curve in the direction sought with a large enough effect; inconclusive = small, poorly fitted or top-dose-only effect, or another doubt; inactive = no such curve, though single readings can be large; an effect the other way counts as inactive or inconclusive. Unless noted, % is set by controls: 0 for no effect and ±100 for the full control effect.
SMILES,IL-1B inflam inh,ALOX12 inh,HT1080NT lethal,DT40 TDP1 CPT,HT1080 IDH1KD tx,TDP1 cell noCPT
CCOC(=O)N1CCN(S(=O)(=O)c2ccc(C)cc2)C1c1ccccc1 (stereo not drawn),-14,1%,-15%,?,-6%,?
COc1ccc(C(CCN)Cc2ccccc2)cc1 (stereo not drawn),-51*,1%,-3%,29µM*,-1%,21µM*
O=C(c1ccc2ccccc2c1)C1CCCN(C(=O)c2noc3c2CCCC3)C1 (stereo not drawn),-72*,34%,-13%,?,-13%,?
CCCCCCn1c(=O)n2n(c1=O)[C@@H]1CN(S(=O)(=O)c3ccc(C)cc3)C[C@]1(O)[C@@H](OC(=O)NCC1CCCCC1)C2,?,-28%,?,?,?,16µM*
O=C(Nc1cccc(-c2nc3cccnc3s2)c1)c1ccco1,6,3%[57.4 µM],-4%,-23%,7%,?
CSc1ccc(CNCCCN(C)C)cc1,-54*,2%,-3%,?,-23%,?
O=C(O)/C=C/c1cc(Br)c(-c2ccc(Cl)cc2Cl)o1,/,40µM*,/,/,/,/
CC(=O)Nc1cccc(-c2ccnc3c2CC(C)(C(=O)Nc2cccc(C(F)(F)F)c2)O3)c1 (stereo not drawn),-4,-13%,?,13µM*,?,16µM*
CC1=C(C)CS(=O)N(c2ccc(S(N)(=O)=O)cc2)C1 (stereo not drawn),-93*,-11%,-24%,13µM*,-6%,23µM*
O=C(NCC1CCCO1)/C(=C\c1cccc([N+](=O)[O-])c1)NC(=O)c1ccccc1 (stereo not drawn),-6,0%,13%,6%,4%,2%
O=C([C@@H]1C[C@H](F)CN1C(=O)c1cccc(C(F)(F)F)c1)N1CCCCC1,/,15%,/,/,/,/
Nc1cccc2c1C(=O)N(C(=O)/C=C/c1cccc(Br)c1)C2=O,-75*,-23%,?,10µM*,?,23µM*
CC(C)S(=O)(=O)C1=NSC2=NC(=O)/C(=C\c3ccc(-c4cccc(C(=O)O)c4)o3)C(=N)N21,0,?,-1%,1%,4%,3%
O=C(c1cccc(Cn2cc(C(F)(F)F)cc(Cl)c2=O)c1)N1CCCCC1,/,49%,/,/,/,/
O=S(=O)(c1ccccc1)N1CCn2c(nnc2[C@@H]2C[C@@H](O)CN2Cc2cccnc2)C1,/,2%,/,/,/,/
CSc1cccc(NC(=O)C2CCN(S(=O)(=O)c3ccc4[nH]c5c(c4c3)CCCCC5)CC2)c1,/,?,/,?,/,21µM*
CC1CCN(CCCn2c(=S)[nH]c3c(sc4ccc([N+](=O)[O-])cc43)c2=O)CC1,10,?,-16%,?,-21%,-26%
Cc1cc(C)c(NC(=O)Cn2c(N(C)Cc3ccccc3)nc(C)cc2=O)c(C)c1,/,-1%,/,/,/,/
CSc1ccc(S(=O)(=O)N2CCC(C(=O)N3CCc4ccccc4C3)CC2)cc1,-64*,-10%,-3%,?,-15%,?
CCOC(=O)c1sc2nc(C)nc(NCc3ccccc3OC)c2c1C,-30,12%,2%,23µM*,1%,?
Cc1noc(C)c1C(=O)OCC(=O)N1CCc2ccccc21,-9,20%,1%,-15%,1%,-5%
CCCCCC(=O)Nc1ccccc1N1CCN(c2ccccc2)CC1,-88*,1%,-23%,?,4%,?
COc1cccc(/C=N/Nc2ccnc(=O)[nH]2)c1O,127,16%,?,0.023µM*,?,0.065µM*
CC(C)(C)C1C/C(=C/c2ccccn2)C(=O)/C(=C/c2ccccn2)C1 (stereo not drawn),-93*,/,0.73µM*,0.92µM*,0.65µM*,0.52µM*
CCOc1ccc(C(=O)NC(CC(=O)OC)c2cccs2)cc1OC (stereo not drawn),/,-21%,/,/,/,/
SMILES,IL-1B inflam inh,ALOX12 inh,HT1080NT lethal,DT40 TDP1 CPT,HT1080 IDH1KD tx,TDP1 cell noCPT
COc1ccc(S(=O)(=O)N2CCCCC2c2cc(C(=O)NCc3cccnc3)no2)cc1 (stereo not drawn),8,-62%,17%,29µM*,1%,?
CN(C)/C=C/C(=O)/C=C/c1ccc(Cl)cc1,-100*,?,12µM*,-2%,?,?
O=C(c1csnn1)N1CCC2(CC1)CCN(c1ccccc1)CC2,/,?,/,11%,/,?
CCOC(=O)[C@@H](CCc1ccccc1)N[C@H](C)C(=O)N1[C@H](C(=O)O)C[C@@H]2CCC[C@@H]21,-17,-10%,22%,0%,-4%,-6%
COc1ccc(/C=C2\SC(=O)N(CCNC(=O)Cn3cnnn3)C2=O)cc1,-28,?,8%,-25%,-5%,-13%
Cc1cc(=O)oc2c(C)c(OCC(=O)N3CCN(c4cccc(Cl)c4)CC3)ccc12,-23,?,-17%,21µM*,2%,23µM*
COc1ccccc1C(=O)NCC(=O)N/N=C/c1ccc2c(c1)OCO2,-3,9%,?,?,21µM*,?
CC1(COc2ccccc2)COc2ccc(C(=O)NC3CCC(O)CC3)cc2N1 (stereo not drawn),/,-7%[176 µM],/,/,/,/
C/C(N)=C(/C#N)C(=O)CSc1nc(C2CCCCC2)n(-c2ccccc2)n1,-6,-8%,-21%,13µM*!,0%,?
O=C(NCC1CCCO1)c1cc2c([nH]c3ccccc32)c(-c2cccc(Br)c2)n1 (stereo not drawn),?,24%,-14%,2.6µM*,-13%,2.9µM*
CC1CN(C(=O)c2cccc(COc3ccc(Br)cc3)c2)CC(C)O1 (stereo not drawn),-15,19%,-10%,21µM*,-1%,13µM*
O=C(CCC(=O)N1CCCCCC1)Nc1ccc([N+](=O)[O-])cc1,33,3%,6.5µM*,-1%,?,22%
O=C(Nc1ccccc1)C1CCCCN1S(=O)(=O)c1ccccc1 (stereo not drawn),9,-10%,-8%,-9%,-17%,?
CN1OC[C@@H]2CN(S(=O)(=O)c3cccc4ccccc34)[C@H](c3ccc(-c4ccccc4)cc3)C[C@@H]21,25,-4%,-26%,?,?,23µM*
Oc1c(Br)cc(Br)cc1C=Nc1ccc2[nH]ncc2c1,-2,?,-7%,-28%,-13%,?
CCn1cc(Cl)c(C(=O)Nc2cccc(C(F)(F)F)c2)n1,-64*,0%,-13%,31%,-20%,-2%
COc1cc(NC(=O)c2cc(-c3cc(F)ccc3OC(C)C)n[nH]2)cc(OC)c1OC,?,13%,?,?,?,16µM*
